Measured values: PubChem BioAssay (Tox21)
Inconclusive results are not listed. Calls of active or inactive are those of the source. Unless noted, calls come from the whole dose curve; as a rule, active = well fitted curve in the direction sought with a large enough effect in the repeat runs; inconclusive = weak or mixed curves; inactive = no such curve, though single readings can be large; an effect the other way counts as inactive or inconclusive.

Key:
[1] = qHTS assay to identify small molecule agonists of the peroxisome proliferator-activated receptor delta (PPARd) signaling pathway - cell viability counter screen (AID 743211); note: nearly all actives have a fitted effect of over 55% in size
In short: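 Following 5 h plating at 37 C and 5% CO2, PPARd UAS-bla HEK293H cells took up test compounds for 17 h. Viability was quantified by luminescence 30 min after CellTiter-Glo addition at room temperature.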

[2] = molecular target: Peroxisome proliferator-activated receptor delta (Homo sapiens) (UniProt Q03181); experiment: qHTS assay to identify small molecule agonists of the peroxisome proliferator-activated receptor delta (PPARd) signaling pathway (AID 743212; calls by dose curve)
In short: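 Quantitative high-throughput agonist screen in a HEK293H beta-lactamase reporter line under UAS control. Compounds in DMSO, at 37 C. Fluorescence read after 2 h with FRET substrate at room temperature.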

[3] = qHTS assay to identify small molecule antagonists of the peroxisome proliferator-activated receptor delta (PPARd) signaling pathway - cell viability counter screen (AID 743213); note: nearly all actives have a fitted effect of over 50% in size
In short: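 PPARd-bla HEK293H cells were treated with compounds plus agonist L165041 (300 nM final) for 17 h at 37 C. Viability was then read in the same wells by CellTiter-Glo luminescence after 30 min at room temperature.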

[4] = molecular target: Peroxisome proliferator-activated receptor delta (Homo sapiens) (UniProt Q03181); experiment: qHTS assay to identify small molecule antagonists of the peroxisome proliferator-activated receptor delta (PPARd) signaling pathway (AID 743215; active = well fitted inhibition curve with a large enough effect in the signal ratio in the repeat runs, not every such curve was filed as active; the % refers to the signal ratio;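 note: cells stimulated with agonist L165041 at 300 nM final during compound exposure; series mostly up to about 62 µM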)
In short: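 HEK293H UAS-bla, PPARd; agonist L165041 300 nM final with cpd in DMSO; 37 C 17 h; FRET substrate, RT 2 h; fluorescence intensity.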

[5] = molecular target: Bile acid receptor (Homo sapiens) (UniProt Q96RI1); experiment: qHTS assay to identify small molecule antagonists of the farnesoid-X-receptor (FXR) signaling pathway (AID 743217; active = well fitted inhibition curve with a large enough effect in the signal ratio in the repeat runs, not every such curve was filed as active; the % refers to the signal ratio)
In short: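 GeneBLAzer FXR-UAS-bla HEK 293T, CDCA-stimulated (50 uM final). Compound treatment 16 h, 37 °C. Detection: beta-lactamase cleavage of B/G FRET substrate, fluorescence.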

[6] = qHTS assay to identify small molecule agonists of the farnesoid-X-receptor (FXR) signaling pathway - cell viability counter screen (AID 743218); note: nearly all actives have a fitted effect of over 45% in size
In short: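 Parallel cytotoxicity test: compound-treated (16 h, 37 C) HEK 293T FXR-bla reporter cells were lysed with CellTiter-Glo and luminescence recorded.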

[7] = molecular target: Bile acid receptor (Homo sapiens) (UniProt Q96RI1); experiment: qHTS assay to identify small molecule agonists of the farnesoid-X-receptor (FXR) signaling pathway (AID 743220; active = well fitted activation curve with a large enough effect in the signal ratio in the repeat runs, not every such curve was filed as active; the % refers to the signal ratio)
In short: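 Beta-lactamase reporter under UAS control in GeneBLAzer FXR HEK 293T cells (5000/well) measured with LiveBLAzer FRET substrate after 2 h at room temperature. Compound exposure lasted 16 h at 37C.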

[8] = molecular target: Vitamin D3 receptor (Homo sapiens) (UniProt P11473); experiment: qHTS assay to identify small molecule agonists of the vitamin D receptor (VDR) signaling pathway (AID 743222; calls by dose curve)
In short: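 In VDR-bla cells, compound-induced beta-lactamase expression is quantified by FRET substrate fluorescence. Treatment lasts 16 h at 37C; substrate develops 2 h at room temperature.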

[9] = molecular target: Vitamin D3 receptor (Homo sapiens) (UniProt P11473); experiment: qHTS assay to identify small molecule antagonists of the vitamin D receptor (VDR) signaling pathway (AID 743223; active = well fitted inhibition curve with a large enough effect in the signal ratio in the repeat runs, not every such curve was filed as active; the % refers to the signal ratio)
In short: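 Beta-lactamase activity in VDR-bla cells is measured by FRET substrate fluorescence (2 h, room temperature) after cells spend 16 h at 37C with test compound and 3 nM final 1alpha,25-dihydroxyvitamin D3.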

[10] = qHTS assay to identify small molecule antagonists of the farnesoid-X-receptor (FXR) signaling pathway - cell viability counter screen (AID 743221; active = well fitted cell-killing curve with a large enough effect in the repeat runs, not every such curve was filed as active; note: nearly all actives have a fitted effect of over 50% in size)
In short: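 Compound effects on cell number were measured as CellTiter-Glo luminescence in HEK 293T cells expressing FXR-UAS-bla, after 16 h at 37 C with 50 uM CDCA (final).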
% is set by controls: 0 for no effect and ±100 for the full control effect.

Sequence of Bile acid receptor (Homo sapiens) (Q96RI1 whole entry, looked up): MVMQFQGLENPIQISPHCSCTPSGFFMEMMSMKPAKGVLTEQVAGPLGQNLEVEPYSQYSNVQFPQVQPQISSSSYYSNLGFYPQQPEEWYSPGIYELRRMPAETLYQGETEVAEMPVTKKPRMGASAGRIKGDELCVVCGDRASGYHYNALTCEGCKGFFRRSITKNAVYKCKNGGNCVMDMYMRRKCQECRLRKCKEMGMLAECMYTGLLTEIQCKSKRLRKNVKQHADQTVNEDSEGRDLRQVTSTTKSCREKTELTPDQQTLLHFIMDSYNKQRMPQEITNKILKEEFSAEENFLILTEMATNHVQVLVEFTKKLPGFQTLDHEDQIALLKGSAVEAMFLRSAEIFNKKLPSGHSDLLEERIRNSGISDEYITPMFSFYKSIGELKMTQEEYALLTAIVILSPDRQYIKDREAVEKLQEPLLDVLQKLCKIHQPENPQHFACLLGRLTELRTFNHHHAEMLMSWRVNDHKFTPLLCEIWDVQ
Sequence of Peroxisome proliferator-activated receptor delta (Homo sapiens) (Q03181 whole entry, looked up): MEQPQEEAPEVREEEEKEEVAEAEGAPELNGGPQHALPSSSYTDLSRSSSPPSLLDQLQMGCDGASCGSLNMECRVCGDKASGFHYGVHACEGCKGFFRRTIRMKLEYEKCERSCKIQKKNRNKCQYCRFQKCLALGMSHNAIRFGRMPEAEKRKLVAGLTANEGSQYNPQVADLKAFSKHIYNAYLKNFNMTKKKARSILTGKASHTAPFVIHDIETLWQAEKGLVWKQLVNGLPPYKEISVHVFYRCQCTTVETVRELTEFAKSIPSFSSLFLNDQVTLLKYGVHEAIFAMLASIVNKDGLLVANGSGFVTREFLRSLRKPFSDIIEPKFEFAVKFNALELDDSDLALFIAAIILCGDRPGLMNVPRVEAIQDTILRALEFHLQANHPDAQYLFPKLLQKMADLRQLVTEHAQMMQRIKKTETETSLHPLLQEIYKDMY
Sequence of Vitamin D3 receptor (Homo sapiens) (P11473 whole entry, looked up): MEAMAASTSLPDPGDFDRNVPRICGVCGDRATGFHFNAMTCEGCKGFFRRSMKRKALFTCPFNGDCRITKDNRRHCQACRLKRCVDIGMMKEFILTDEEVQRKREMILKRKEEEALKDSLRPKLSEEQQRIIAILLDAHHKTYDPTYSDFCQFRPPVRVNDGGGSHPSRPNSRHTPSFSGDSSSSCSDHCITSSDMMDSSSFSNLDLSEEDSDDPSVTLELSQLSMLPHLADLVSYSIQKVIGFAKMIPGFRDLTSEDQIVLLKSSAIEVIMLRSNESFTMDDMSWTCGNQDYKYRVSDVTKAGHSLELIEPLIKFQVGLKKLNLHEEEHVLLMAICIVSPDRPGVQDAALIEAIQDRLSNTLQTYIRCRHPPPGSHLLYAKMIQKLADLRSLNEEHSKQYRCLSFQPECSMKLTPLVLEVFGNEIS

CCCCCCC#N
inactive: Potency [1] | outcome [2] | Potency [3] | Potency [4] | Potency [5] | Potency [6] | outcome [7] | outcome [8]

Sc1ccccc1Cl
inactive: Potency [1] | outcome [2] | Potency [3] | Potency [4] | Potency [5] | Potency [6] | outcome [7] | outcome [8] | outcome [9]

CCOC(=O)CBr
inactive: Potency [1] | outcome [2] | Potency [3] | Potency [4] | Potency [5] | outcome [7] | Potency [10] | outcome [8] | outcome [9]

COP(=S)(OC)Oc1cc(Cl)c(I)cc1Cl
inactive: Potency [1] | outcome [2] | Potency [3] | Potency [4] | Potency [5] | outcome [7] | Potency [10] | outcome [8]

CCCCCCCCCCOC(=O)c1ccccc1C(=O)OCCCCCCCCCC
inactive: Potency [1] | outcome [2] | Potency [3] | Potency [4] | Potency [5] | outcome [7] | Potency [10]

CCCCN=C=O
inactive: Potency [1] | outcome [2] | Potency [3] | Potency [4] | Potency [5] | Potency [6] | outcome [7] | Potency [10] | outcome [8] | outcome [9]

OCCCBr
inactive: Potency [1]

CCC(Br)(CC)C(=O)NC(N)=O
inactive: Potency [1] | outcome [2] | Potency [3] | Potency [4] | Potency [5] | Potency [6] | outcome [7] | outcome [8] | outcome [9]

CCOC(=O)COc1cc(-c2nn(C)c(OC(F)F)c2Cl)c(F)cc1Cl
inactive: Potency [1] | outcome [2] | Potency [3] | Potency [4] | outcome [8] | outcome [9]

Brc1ccc(Oc2ccccc2)cc1
inactive: Potency [1] | outcome [2] | Potency [3] | Potency [4] | Potency [6] | Potency [10] | outcome [8]

C[N+](C)(C)CCCl
inactive: Potency [1] | outcome [2] | Potency [3] | Potency [4] | Potency [6] | Potency [10] | outcome [9]

CN1C(=O)NC(=O)C(C)(C2=CCCCC2)C1=O (stereo not given)
inactive: Potency [1] | outcome [2] | Potency [3] | Potency [4] | Potency [10]

Cc1cc(=O)[nH]o1
inactive: Potency [1] | outcome [2] | Potency [3] | Potency [4] | Potency [10]

CCCCN(N=O)C(=N)N[N+](=O)[O-]
inactive: Potency [1] | outcome [2] | Potency [3] | Potency [4] | Potency [6] | Potency [10] | outcome [8]

COC(=O)C(C)N(C(=O)Cc1ccccc1)c1c(C)cccc1C (stereo not given)
inactive: Potency [1] | outcome [2] | Potency [3] | Potency [4] | Potency [6] | Potency [10] | outcome [9]

COC1=CC(=O)O[C@@H](CCc2ccccc2)C1
inactive: Potency [1] | outcome [2] | Potency [3] | Potency [4] | Potency [6] | Potency [10] | outcome [8]

c1ccc(CN2CCNCC2)cc1
inactive: Potency [1] | outcome [2] | Potency [3] | Potency [4] | Potency [10] | outcome [8]

O=C(C(Cl)(Cl)Cl)C(Cl)(Cl)Cl
inactive: Potency [1] | outcome [2] | Potency [3] | Potency [4] | Potency [5] | outcome [7] | outcome [8] | outcome [9]

COc1c(C(C)(C)C)cc([N+](=O)[O-])c(C)c1[N+](=O)[O-]
inactive: Potency [1] | outcome [2] | Potency [3] | Potency [4] | Potency [10] | outcome [8]

C=CC(=O)OCC(C)C
inactive: Potency [1] | outcome [2] | Potency [3] | Potency [4] | Potency [6] | Potency [10] | outcome [8] | outcome [9]

CC(=O)[C@H]1CC[C@H]2[C@@H]3CC[C@H]4C[C@](C)(O)CC[C@]4(C)[C@H]3CC[C@]12C
inactive: Potency [1] | outcome [2] | Potency [3] | Potency [4] | Potency [10]

COC(=O)C(Cl)C(=O)OC
inactive: Potency [1] | outcome [2] | Potency [3] | Potency [4] | outcome [7]

C=CC(=O)OC(C)(C)C
inactive: Potency [1] | outcome [2] | Potency [3] | Potency [4] | Potency [6] | Potency [10] | outcome [8]

COC(=O)C(Br)CBr (stereo not given)
inactive: Potency [1] | outcome [2] | Potency [3] | Potency [4] | Potency [6] | Potency [10] | outcome [8] | outcome [9]

Brc1ccccc1
inactive: Potency [1] | outcome [2] | Potency [3] | Potency [4] | Potency [6] | Potency [10] | outcome [8]

c1ccc(C2CC2)c(OCC2=NCCN2)c1
inactive: Potency [1] | outcome [2] | Potency [3] | Potency [4] | Potency [6] | outcome [8]

NNC(=O)c1cccnc1
inactive: Potency [1] | outcome [2] | Potency [3] | Potency [4] | Potency [5] | outcome [7] | Potency [10] | outcome [8] | outcome [9]

NCC(CC(=O)O)c1ccc(Cl)cc1 (stereo not given)
inactive: activity change, negative = cytotoxicity [1] -0.324% [at 0.55 µM] | activation [2] 1.99% [at 0.55 µM] | viability change, negative = cytotoxic [3] -11.6% [at 0.575 µM] | ratio activity, negative = inhibition [4] -0.236% [at 0.575 µM] | viability change, negative = cytotoxic [6] 0.276% [at 0.55 µM] | activity change, negative = cytotoxicity [10] 3.53% [at 0.55 µM]

CCN(C)N=O
inactive: Potency [1] | outcome [2] | Potency [3] | Potency [4] | Potency [10] | outcome [8] | outcome [9]

Cc1ccccc1C(=O)Nc1cccc(OC(C)C)c1
inactive: Potency [1] | outcome [2] | Potency [3] | Potency [4] | Potency [10]
